Laboratory results from PubChem BioAssay (NCATS).
Results filed as inconclusive are left out. The source made the active and inactive calls. Calls come from the whole dose curve; as a rule, active = well fitted curve in the direction sought with a large enough effect; inconclusive = small, poorly fitted or top-dose-only effect, or another doubt; inactive = no such curve, though single readings can be large or run the other way.

assay: qHTS for Inhibitors of the vitamin D receptor (VDR): Hit Validation using a Texas Red Assay (AID 602201); conditions: VDR coregulator binding, Texas Red fluorescence polarization, agonist-bound VDR ligand-binding domain; series mostly up to 57.1 µM
Outline: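 Fluorescence polarization (Ex 595/Em 615 nm) of Texas Red (7 nM) with 1.5 uM VDR-LBD and LG19078 (final concentrations). Compounds were incubated for 2 hours at room temperature.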
Potency is the fitted concentration of half-maximal effect.

Potency, inactive:
Cc1ccc(NN2C(=O)C=C(c3ccccc3)C2=O)cc1, O=C1C(C2=C(O)c3ccccc3C2=O)=Nc2ccccc21, O=S(=O)(/C(=C/c1ccc(C(F)(F)F)cc1)c1nc2ccccc2[nH]1)c1ccccc1, COCCN(CC(=O)NC1CCCCC1)C(=O)/C=C/C(=O)c1ccc(OC)cc1O, COc1cc(/C=C2\C(=O)ON=C2c2ccccc2)cc(Cl)c1O, CN(C)N=Nc1ccc2nc[nH]c2c1, O=C1C(=O)c2c(C(=O)c3ccccc3)coc2-c2ccccc21, Cc1ccc(S(=O)(=O)Oc2ccc(/C=C3\C(=N)N4N=C(S(C)(=O)=O)SC4=NC3=O)cc2)cc1, CCN(CC)S(=O)(=O)c1cc(NC(=O)c2ccc3c(c2)NC(=O)C(C)S3)ccc1C (stereo not given), O=C(O)/C=C/C(=O)c1ccc2c(c1)NC(=O)CO2, CCOc1ccc(C(=O)CC(C(=O)O)N2CCCCC2)cc1 (stereo not given), CCOC(=O)N1C(=O)[C@@](CC)(c2ccccc2)N1C(=O)OCC, CCOc1cc(/C=C2/C(=O)ON=C2C)cc(Br)c1O, O=C1Nc2ccc(Br)cc2C1=Nc1cccnc1, Cc1cc(C(C2C(=O)CC(C)(C)CC2=O)C2C(=O)CC(C)(C)CC2=O)cc(C)c1OC(F)F, O=C1NN(c2ccc(F)c(Cl)c2)C(=O)/C1=C\c1cccc(OC(=O)c2cccs2)c1, COc1cccc(C(=O)C(C#N)=C(SC)SC)c1

Potency, active:
COC(=O)/C=c1/sc2nc3ccccc3n2c1=O 8.91 µM, CN1C(=O)/C(=N\OC(=O)c2ccccc2Cl)c2ccccc21 31.6 µM, COc1cc(/C=C/C(=O)c2cccc([N+](=O)[O-])c2)cc(OC)c1OC 4.47 µM, c1ccc2c(C[n+]3csc4ccccc43)cccc2c1 10 µM, CN1CCN(C(c2ccc(Br)cc2)c2cc(Cl)c3cccnc3c2O)CC1 (stereo not given) 28.2 µM, CS(=O)(=O)c1ccc(C(=O)OCc2nnc(-c3ccc(Cl)cc3)o2)cc1[N+](=O)[O-] 8.91 µM, CCOC(=O)c1sc(=S)n2c1[nH]c(=O)c1ccc(C(=O)OC)cc12 10 µM, O=S(=O)(/N=C(\Sc1ccc(Cl)cc1)c1ccccc1)c1ccccc1 35.5 µM, O=C(c1cccs1)c1no[n+]([O-])c1C(=O)c1cccs1 3.55 µM, CCS(=O)(=O)c1ncc(Cl)c(C(=O)N2CCN(c3cccc(Cl)c3)CC2)n1 2.82 µM, O=C(/C(=C/c1ccncc1)n1ccnc1)c1ccc(Cl)cc1Cl 14.1 µM, O=C(COc1ccc(Cl)cc1)Nc1sc2c(c1C(=O)Nc1cccc(Cl)c1)CCCC2 8.91 µM, Nc1c(N2CCCC2)cc(Cl)c2nonc12 3.98 µM, COc1cccc(/C=C2\C(=O)N(c3cccc(C)c3)C(=O)c3ccccc32)c1 14.1 µM, CC(=O)NC1=CC(=O)c2nonc2C1=O 3.16 µM, CCOC(=O)c1c(C)oc2c1c1c(c3ccccc32)OCN(Cc2cccnc2)C1 20 µM, Cc1ccc(NC(=O)c2nc(S(=O)(=O)Cc3ccccc3F)ncc2Cl)cc1 2.82 µM, COc1cc(/C=C2\C(=O)ON=C2c2ccc(Cl)cc2)ccc1O 3.55 µM, COc1ccc(/C=C/C(=O)c2ccc([N+](=O)[O-])o2)cc1OC 10 µM, c1ccc(CCc2nn3c(Cn4cnc5ccccc54)nnc3s2)cc1 28.2 µM, O=C1/C(=C/c2cccc([N+](=O)[O-])c2)CCc2ccccc21 31.6 µM, Nc1cc(S(=O)(=O)Nc2ccccc2Cl)ccc1N1CCCCC1 5.62 µM, O=C(CCCSc1ccc(Cl)cc1)Nc1cc(S(=O)(=O)N2CCOCC2)ccc1O 7.94 µM
